This note sets out measurements from PubChem BioAssay (NCI).

Among the test systems are SR leukemia; RPMI-8226 leukemia; OVCAR-8 ovarian; OVCAR-5 ovarian; SK-OV-3 ovarian; IGROV1 ovarian; OVCAR-3 ovarian; HS 578T breast; NCI/ADR-RES ovarian; T-47D breast; BT-549 breast; MDA-MB-435 melanoma; SW-620 colon; MCF7 breast; HCT-116 colon; HCC-2998 colon; KM12 colon; OVCAR-4 ovarian.
Common to all, as to assay: NCI-60 one-dose screen, 48 h (100 = growth as untreated, 0 = no growth, -100 = all killed)
Details in all cases: 10 µM unless noted

About 83,000 compounds went through this panel and 20% of them were active in at least one assay; those are over-represented in the sample as a whole.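 The endpoint reported here, percent growth, reads 100 for growth as untreated, 0 for no net growth and -100 for all cells dead.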 Unmarked numbers belong to inactive results. Active and inactive are the calls of the source. The calls were made as follows: active = growth percent below 10; inactive = the rest.

With `CSc1ccc2c3c(n(CCCn4ccnc4)c(=O)c2c1)-c1ccccc1C3=O`, the growth in the test on SR leukemia was 3.2% (active); with RPMI-8226 leukemia it was 28.9%; in the test on OVCAR-8 ovarian, 40.2%; in the test on OVCAR-5 ovarian, 76.5%; in the test on SK-OV-3 ovarian it was 50.9%; in the test on IGROV1 ovarian, 58.9%. Moreover, the growth in the test on OVCAR-3 ovarian was 64.5%; in the test with HS 578T breast, 91.4%; with NCI/ADR-RES ovarian, 35.4%; in the test on T-47D breast, 15.9%; with BT-549 breast, 63.4%; with MDA-MB-435 melanoma, 64.6%. The growth in the test with SW-620 colon is 31.5%; in the test on MCF7 breast, 9.87% (active); in the test with HCT-116 colon, 10.6%; with HCC-2998 colon it was 75.9%; in the test on KM12 colon, 45.4%.
`CSc1ccc2c3c(n(C[C@H](O)CO)c(=O)c2c1)-c1ccccc1C3=O`: the growth with SR leukemia was 1.4% (active); in the test with RPMI-8226 leukemia it was -17.3% (active); in the test on OVCAR-8 ovarian it was 33.3%; in the test with OVCAR-5 ovarian, 62.2%; with OVCAR-4 ovarian, 85%; in the test with IGROV1 ovarian, 52.5%. For the same compound, the growth in the test on OVCAR-3 ovarian is 76.5%; in the test with HS 578T breast, 83.3%; in the test with NCI/ADR-RES ovarian it was 56%; in the test with T-47D breast, 27.3%; in the test on BT-549 breast it was 46.9%; in the test with MDA-MB-435 melanoma it was 72%. In addition, the growth was 27.6% in the test on SW-620 colon; 11.5% in the test on MCF7 breast; -20.6% (active) with HCT-116 colon; 88.8% in the test with HCC-2998 colon; 25.3% in the test on KM12 colon.
Consider `Cc1ccc(C(=O)c2ccc(CC(=O)N/N=C/c3cccc(O)c3O)n2C)cc1`, for which the growth was 8.86% (active) in the test on SR leukemia; 35.1% in the test with RPMI-8226 leukemia; 38.6% with OVCAR-8 ovarian; 72.6% in the test with OVCAR-5 ovarian; 68% with SK-OV-3 ovarian; 51.2% in the test with IGROV1 ovarian. In addition, the growth was 23.5% with OVCAR-3 ovarian; 87.4% with HS 578T breast; 19.2% in the test on NCI/ADR-RES ovarian; 25.9% with T-47D breast; 45.8% in the test on BT-549 breast; 61.1% in the test on MDA-MB-435 melanoma. Also, the growth in the test on SW-620 colon was 34.3%; in the test on MCF7 breast, 16.1%; with HCT-116 colon, 30.8%; with HCC-2998 colon, 70.6%; with KM12 colon it was 44.2%.
Consider `Clc1ccc(-c2nc(C(Cl)Cl)nc3cc(-c4ccccc4)nn23)cc1`, for which the growth with SR leukemia was 10.4%; in the test with RPMI-8226 leukemia it was 38.5%; in the test with OVCAR-8 ovarian it was 29.8%; in the test on OVCAR-5 ovarian, 17%; in the test with OVCAR-4 ovarian it was -7.63% (active); with IGROV1 ovarian, 54.8%. For the same compound, the growth is -10.2% (active) in the test with OVCAR-3 ovarian; -4.46% (active) in the test on HS 578T breast; 19.7% in the test on NCI/ADR-RES ovarian; 55.3% in the test with T-47D breast; 89% in the test on BT-549 breast; 37.9% with MDA-MB-435 melanoma. Moreover, the growth with SW-620 colon was -5.43% (active); in the test with MCF7 breast it was 24.8%; with HCT-116 colon, 23.1%; in the test with HCC-2998 colon, -53.7% (active); with KM12 colon, 3.35% (active).
For the compound `COc1ccc(-c2cc(C(=O)N3N=C(c4ccc(N)cc4)CC3c3ccc(Cl)cc3)c3cc(OC)ccc3n2)cc1` (stereo unspecified), the growth with SR leukemia is 20.9%; with RPMI-8226 leukemia it was 20.9%; with OVCAR-8 ovarian it was 56.4%; in the test with OVCAR-5 ovarian, 76.1%; in the test with OVCAR-4 ovarian, 53.9%; in the test on IGROV1 ovarian, 39.6%. The growth in the test on OVCAR-3 ovarian is 42.7%; in the test on HS 578T breast, 87.3%; with NCI/ADR-RES ovarian, 14.8%; with T-47D breast, 66.7%; in the test on BT-549 breast, 29.8%; in the test with MDA-MB-435 melanoma, 9.88% (active). In addition, the growth in the test on SW-620 colon is 35.5%; in the test on MCF7 breast it was 38.6%; with HCT-116 colon, 1.85% (active); in the test with HCC-2998 colon it was 83.3%; with KM12 colon it was 52.3%.
Turning to `COc1cc(/C=C/c2cc(/C=C/c3ccc(O)c(OC)c3)n(C(=O)Nc3ccc(Cl)cc3)n2)ccc1O`, the growth in the test on SR leukemia was 1.52% (active); in the test on RPMI-8226 leukemia, 2.91% (active); in the test with OVCAR-8 ovarian it was -19.8% (active); in the test with OVCAR-5 ovarian, 10.9%; in the test with SK-OV-3 ovarian it was -0.374% (active); in the test with IGROV1 ovarian, 9.93% (active). Besides, the growth is -11% (active) with OVCAR-3 ovarian; 8.23% (active) in the test with HS 578T breast; 17.5% with NCI/ADR-RES ovarian; 18.5% with T-47D breast; -14.4% (active) in the test on BT-549 breast; 2.46% (active) in the test with MDA-MB-435 melanoma. The growth is 9.56% (active) in the test on SW-620 colon; 5.36% (active) with MCF7 breast; 4.61% (active) with HCT-116 colon; 4.55% (active) in the test with HCC-2998 colon; 3.53% (active) in the test on KM12 colon.
For the compound `CS(=O)(=O)Nc1cc(-c2ccc3ncnc(Nc4ccc(F)c(Cl)c4)c3c2)ccc1Cl`, the growth in the test on SR leukemia is 35.1%; in the test on RPMI-8226 leukemia it was 37.4%; with OVCAR-8 ovarian it was 52%; with OVCAR-5 ovarian it was 53.9%; in the test with OVCAR-4 ovarian it was 52.5%; with IGROV1 ovarian it was -3.25% (active). Besides, the growth with OVCAR-3 ovarian was 36.3%; with HS 578T breast, 18.9%; in the test with NCI/ADR-RES ovarian it was 41.6%; with T-47D breast, 12.2%; in the test with BT-549 breast it was 49.4%; in the test with MDA-MB-435 melanoma it was 58.2%. The growth in the test on SW-620 colon is 75.4%; in the test on MCF7 breast, 23.9%; in the test with HCT-116 colon, 59.5%; in the test with HCC-2998 colon it was 79.9%; in the test on KM12 colon, 52.7%.
As for `CCOc1ccc(/C=C/C(=O)c2cccc(OCCCOc3cccc(C(=O)/C=C/c4ccc(OCC)cc4)c3)c2)cc1`, the growth in the test on SR leukemia was 90.1%; with RPMI-8226 leukemia, 93.6%; in the test on OVCAR-8 ovarian, 85.9%; with OVCAR-5 ovarian it was 107%; in the test with SK-OV-3 ovarian it was 103%; with IGROV1 ovarian, 78.7%. In addition, the growth in the test on OVCAR-3 ovarian is 85.5%; in the test with HS 578T breast, 90.2%; in the test with NCI/ADR-RES ovarian, 86.5%; with T-47D breast, 63.4%; in the test on BT-549 breast, 92.1%; in the test with MDA-MB-435 melanoma, 79.7%. Further, the growth in the test with SW-620 colon is 98%; in the test with MCF7 breast, 84.5%; in the test with HCT-116 colon it was 81.7%; with HCC-2998 colon it was 94.9%; with KM12 colon, 93%.
